Experimental data as given in the supplement of paper PMC11732987, “Enantioselective OTUD7B fragment discovery through chemoproteomics screening and high-throughput optimisation” (Communications Chemistry, 2025).

What was measured:
Test in all cases: log2 ratio of Biotin-Ahx-Ub-VS probe labelling (fragment/DMSO); higher = less target engagement (more negative = stronger competition), active = hit call of the paper (q ≤ 0.05, log2 ratio ≤ -1)
Settings in all cases: compound concentration: 200 uM; treatment time: 3 h
USP34 = USP34 (UniProt Q70CQ2)
Chain of USP34 (Q70CQ2 whole entry, the tested form may be a part): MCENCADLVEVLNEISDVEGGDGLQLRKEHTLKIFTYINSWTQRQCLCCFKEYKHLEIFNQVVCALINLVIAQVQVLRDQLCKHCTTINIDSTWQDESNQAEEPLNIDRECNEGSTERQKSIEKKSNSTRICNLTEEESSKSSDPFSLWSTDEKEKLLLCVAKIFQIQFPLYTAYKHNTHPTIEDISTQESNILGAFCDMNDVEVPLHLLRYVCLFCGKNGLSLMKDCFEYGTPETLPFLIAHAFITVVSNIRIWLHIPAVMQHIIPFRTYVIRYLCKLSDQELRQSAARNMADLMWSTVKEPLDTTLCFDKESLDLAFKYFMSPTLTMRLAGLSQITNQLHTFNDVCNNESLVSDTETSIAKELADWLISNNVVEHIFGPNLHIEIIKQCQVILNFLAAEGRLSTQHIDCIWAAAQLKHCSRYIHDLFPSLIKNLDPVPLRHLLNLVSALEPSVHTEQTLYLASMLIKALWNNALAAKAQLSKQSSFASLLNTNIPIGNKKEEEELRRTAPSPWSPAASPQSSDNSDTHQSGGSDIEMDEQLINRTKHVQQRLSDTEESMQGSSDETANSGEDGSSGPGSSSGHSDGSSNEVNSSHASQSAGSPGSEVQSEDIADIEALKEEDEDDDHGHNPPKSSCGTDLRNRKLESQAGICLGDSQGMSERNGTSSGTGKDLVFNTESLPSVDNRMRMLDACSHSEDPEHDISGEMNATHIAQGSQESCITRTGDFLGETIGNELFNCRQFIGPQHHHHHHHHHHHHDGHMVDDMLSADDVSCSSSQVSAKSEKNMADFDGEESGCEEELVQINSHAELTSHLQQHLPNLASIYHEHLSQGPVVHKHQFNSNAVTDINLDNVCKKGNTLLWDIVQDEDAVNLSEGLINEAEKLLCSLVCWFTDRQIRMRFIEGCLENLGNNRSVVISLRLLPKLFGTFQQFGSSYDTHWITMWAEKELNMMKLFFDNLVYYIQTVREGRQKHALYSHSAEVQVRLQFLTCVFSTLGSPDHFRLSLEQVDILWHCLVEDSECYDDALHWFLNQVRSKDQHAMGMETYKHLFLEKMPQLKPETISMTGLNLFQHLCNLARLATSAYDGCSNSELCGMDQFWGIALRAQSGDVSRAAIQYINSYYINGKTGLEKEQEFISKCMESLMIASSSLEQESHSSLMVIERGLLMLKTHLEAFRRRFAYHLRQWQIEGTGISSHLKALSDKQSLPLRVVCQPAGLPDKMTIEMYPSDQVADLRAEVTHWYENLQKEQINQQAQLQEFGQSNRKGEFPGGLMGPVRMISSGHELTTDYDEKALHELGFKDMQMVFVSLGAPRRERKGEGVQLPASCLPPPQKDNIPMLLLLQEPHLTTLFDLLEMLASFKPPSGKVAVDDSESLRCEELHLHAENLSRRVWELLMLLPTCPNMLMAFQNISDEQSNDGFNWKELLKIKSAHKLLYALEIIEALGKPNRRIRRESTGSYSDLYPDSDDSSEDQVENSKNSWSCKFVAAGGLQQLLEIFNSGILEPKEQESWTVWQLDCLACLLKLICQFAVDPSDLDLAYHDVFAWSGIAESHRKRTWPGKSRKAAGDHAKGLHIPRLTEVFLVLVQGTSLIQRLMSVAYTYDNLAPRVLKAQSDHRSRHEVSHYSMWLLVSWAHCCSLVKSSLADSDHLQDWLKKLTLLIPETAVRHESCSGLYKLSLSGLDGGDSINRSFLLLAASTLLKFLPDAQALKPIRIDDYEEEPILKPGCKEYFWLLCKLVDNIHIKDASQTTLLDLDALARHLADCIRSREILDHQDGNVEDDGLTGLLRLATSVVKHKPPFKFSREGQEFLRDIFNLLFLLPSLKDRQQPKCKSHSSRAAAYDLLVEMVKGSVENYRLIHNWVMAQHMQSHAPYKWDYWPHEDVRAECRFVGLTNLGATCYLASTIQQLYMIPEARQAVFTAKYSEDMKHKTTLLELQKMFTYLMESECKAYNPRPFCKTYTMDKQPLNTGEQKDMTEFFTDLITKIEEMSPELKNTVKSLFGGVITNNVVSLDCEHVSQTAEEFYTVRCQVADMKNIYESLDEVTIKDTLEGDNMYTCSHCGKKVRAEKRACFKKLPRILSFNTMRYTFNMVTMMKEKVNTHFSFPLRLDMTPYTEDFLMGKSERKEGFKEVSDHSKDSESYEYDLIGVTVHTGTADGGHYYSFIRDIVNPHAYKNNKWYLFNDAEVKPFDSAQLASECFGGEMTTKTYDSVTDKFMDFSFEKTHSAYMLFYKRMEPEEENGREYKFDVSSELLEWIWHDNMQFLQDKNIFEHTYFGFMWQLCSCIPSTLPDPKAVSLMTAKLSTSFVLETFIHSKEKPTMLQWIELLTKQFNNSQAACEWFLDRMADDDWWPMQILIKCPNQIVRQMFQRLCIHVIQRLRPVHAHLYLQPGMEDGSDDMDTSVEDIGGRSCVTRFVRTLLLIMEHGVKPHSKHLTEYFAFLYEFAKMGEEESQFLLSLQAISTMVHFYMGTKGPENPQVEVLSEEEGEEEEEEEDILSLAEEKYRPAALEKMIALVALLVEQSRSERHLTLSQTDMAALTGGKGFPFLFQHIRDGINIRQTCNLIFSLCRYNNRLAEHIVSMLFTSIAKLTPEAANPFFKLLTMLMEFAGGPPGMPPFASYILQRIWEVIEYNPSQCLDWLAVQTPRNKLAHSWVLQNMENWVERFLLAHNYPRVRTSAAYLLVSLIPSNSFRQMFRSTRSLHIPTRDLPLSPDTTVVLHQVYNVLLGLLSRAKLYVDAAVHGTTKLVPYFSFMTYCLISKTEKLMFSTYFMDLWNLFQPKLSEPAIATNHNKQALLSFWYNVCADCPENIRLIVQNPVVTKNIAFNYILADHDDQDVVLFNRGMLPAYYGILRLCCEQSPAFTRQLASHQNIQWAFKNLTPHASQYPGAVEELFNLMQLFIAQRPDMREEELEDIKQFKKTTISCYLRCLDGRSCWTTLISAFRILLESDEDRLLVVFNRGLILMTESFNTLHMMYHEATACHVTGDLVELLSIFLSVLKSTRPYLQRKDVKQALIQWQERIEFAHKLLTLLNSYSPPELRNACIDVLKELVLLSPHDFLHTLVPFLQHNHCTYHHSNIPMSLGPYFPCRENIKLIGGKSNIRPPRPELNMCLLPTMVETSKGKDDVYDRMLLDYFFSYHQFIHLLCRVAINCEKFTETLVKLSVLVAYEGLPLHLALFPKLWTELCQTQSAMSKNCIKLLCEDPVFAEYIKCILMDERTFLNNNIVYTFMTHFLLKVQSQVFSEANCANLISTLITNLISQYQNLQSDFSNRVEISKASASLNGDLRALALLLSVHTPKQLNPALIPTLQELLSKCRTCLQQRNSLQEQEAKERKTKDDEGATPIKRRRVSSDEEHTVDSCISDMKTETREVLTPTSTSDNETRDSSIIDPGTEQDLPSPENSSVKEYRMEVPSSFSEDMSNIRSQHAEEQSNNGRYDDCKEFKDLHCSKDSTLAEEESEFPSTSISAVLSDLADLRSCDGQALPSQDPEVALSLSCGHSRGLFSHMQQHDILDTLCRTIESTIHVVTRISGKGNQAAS
Procedure, shortened: (§1)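 Each value is an average log2 ratio of fragment to vehicle, tested by unpaired t-test. The underlying Spectronaut label-free quantities were global-median-normalised, and only proteins with ≥2 unique peptides were included. Triplicate HEK293T lysate samples (495 µg) were exposed to fragment at 200 µM or vehicle for 3 h, then to Biotin-Ahx-Ub-VS at 0.5 µM final for 1 h, before NeutrAvidin enrichment of labelled DUBs, LysC and trypsin digestion, and diaPASEF LC-MS/MS.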

USP36 = target: T1, USP36 (UniProt Q9P275)
T1 sequence (whole entry): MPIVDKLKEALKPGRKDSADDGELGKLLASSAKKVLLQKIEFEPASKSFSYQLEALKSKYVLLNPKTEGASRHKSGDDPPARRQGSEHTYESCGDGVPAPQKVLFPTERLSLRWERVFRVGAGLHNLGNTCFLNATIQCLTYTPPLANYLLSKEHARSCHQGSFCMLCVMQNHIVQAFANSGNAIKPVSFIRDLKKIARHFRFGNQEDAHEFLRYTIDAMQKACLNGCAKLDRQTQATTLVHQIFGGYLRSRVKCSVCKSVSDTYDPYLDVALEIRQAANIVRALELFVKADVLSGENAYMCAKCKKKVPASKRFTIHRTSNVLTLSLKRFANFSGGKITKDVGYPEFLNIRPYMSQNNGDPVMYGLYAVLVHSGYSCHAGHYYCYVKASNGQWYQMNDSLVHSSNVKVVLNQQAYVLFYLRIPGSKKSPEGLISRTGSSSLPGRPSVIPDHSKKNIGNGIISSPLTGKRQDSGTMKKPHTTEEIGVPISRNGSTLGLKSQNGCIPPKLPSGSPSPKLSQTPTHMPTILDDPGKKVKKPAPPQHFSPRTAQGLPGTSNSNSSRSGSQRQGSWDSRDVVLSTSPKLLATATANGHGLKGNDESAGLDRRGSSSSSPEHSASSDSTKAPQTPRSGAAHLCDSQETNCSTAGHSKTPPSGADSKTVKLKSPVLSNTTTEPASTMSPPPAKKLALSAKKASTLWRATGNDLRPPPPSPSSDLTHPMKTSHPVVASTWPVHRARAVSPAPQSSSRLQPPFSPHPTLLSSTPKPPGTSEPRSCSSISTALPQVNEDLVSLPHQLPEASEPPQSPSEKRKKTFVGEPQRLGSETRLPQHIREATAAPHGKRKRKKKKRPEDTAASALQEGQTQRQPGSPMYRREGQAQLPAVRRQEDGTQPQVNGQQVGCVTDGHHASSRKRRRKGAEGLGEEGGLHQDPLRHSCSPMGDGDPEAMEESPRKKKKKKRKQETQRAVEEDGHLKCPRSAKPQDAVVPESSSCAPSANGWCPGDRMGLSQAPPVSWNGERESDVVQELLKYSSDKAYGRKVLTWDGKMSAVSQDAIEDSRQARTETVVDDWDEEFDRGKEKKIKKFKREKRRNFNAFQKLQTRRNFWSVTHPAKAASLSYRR
Procedure, shortened: as §1

USP38 = target: T2, USP38 (UniProt Q8NB14)
T2 sequence (whole entry): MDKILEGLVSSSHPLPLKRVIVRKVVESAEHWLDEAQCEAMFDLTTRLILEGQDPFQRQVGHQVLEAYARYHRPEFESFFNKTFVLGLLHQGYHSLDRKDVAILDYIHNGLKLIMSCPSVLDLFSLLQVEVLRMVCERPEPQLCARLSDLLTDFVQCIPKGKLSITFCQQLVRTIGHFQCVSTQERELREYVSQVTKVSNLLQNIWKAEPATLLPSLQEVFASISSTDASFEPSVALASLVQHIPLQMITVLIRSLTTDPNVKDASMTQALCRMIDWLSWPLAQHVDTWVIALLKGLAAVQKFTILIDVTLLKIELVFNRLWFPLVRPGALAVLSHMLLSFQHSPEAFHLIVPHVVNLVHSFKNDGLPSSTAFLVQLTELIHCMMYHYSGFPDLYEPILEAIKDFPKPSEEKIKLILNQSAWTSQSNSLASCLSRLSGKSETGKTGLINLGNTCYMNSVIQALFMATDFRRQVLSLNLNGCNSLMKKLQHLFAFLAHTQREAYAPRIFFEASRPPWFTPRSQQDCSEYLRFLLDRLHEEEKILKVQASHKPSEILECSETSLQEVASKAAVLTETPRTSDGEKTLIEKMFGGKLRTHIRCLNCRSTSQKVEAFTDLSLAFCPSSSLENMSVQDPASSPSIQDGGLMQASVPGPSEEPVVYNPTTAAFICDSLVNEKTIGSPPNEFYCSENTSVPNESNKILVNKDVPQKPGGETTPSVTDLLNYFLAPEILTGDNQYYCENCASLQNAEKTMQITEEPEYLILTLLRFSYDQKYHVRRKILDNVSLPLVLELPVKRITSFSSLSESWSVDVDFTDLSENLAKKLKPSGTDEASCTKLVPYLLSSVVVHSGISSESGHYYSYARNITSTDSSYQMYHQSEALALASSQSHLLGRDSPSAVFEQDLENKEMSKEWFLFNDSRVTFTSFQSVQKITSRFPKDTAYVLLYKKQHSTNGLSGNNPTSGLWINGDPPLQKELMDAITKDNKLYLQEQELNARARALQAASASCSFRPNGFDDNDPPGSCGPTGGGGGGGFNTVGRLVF
Procedure, shortened: as §1

USP39 = target: T3, USP39 (UniProt Q53GS9)
T3 sequence (whole entry): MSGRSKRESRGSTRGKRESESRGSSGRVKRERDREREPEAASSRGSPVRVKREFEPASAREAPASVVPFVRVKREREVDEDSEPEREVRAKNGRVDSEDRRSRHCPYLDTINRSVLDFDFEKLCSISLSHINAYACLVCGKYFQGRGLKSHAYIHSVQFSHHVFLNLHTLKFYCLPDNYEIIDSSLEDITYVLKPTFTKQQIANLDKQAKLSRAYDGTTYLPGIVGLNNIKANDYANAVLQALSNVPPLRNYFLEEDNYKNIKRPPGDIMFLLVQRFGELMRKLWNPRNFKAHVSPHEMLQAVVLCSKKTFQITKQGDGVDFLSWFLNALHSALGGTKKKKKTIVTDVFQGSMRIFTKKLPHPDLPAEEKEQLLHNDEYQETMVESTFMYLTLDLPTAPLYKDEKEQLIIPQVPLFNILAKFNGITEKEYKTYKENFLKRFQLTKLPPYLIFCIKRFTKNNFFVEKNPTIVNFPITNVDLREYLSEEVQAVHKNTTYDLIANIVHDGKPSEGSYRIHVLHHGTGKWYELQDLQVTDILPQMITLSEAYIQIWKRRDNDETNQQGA
Procedure, shortened: as §1

USP4 = target: T4, USP4 (UniProt Q13107)
T4 sequence (whole entry): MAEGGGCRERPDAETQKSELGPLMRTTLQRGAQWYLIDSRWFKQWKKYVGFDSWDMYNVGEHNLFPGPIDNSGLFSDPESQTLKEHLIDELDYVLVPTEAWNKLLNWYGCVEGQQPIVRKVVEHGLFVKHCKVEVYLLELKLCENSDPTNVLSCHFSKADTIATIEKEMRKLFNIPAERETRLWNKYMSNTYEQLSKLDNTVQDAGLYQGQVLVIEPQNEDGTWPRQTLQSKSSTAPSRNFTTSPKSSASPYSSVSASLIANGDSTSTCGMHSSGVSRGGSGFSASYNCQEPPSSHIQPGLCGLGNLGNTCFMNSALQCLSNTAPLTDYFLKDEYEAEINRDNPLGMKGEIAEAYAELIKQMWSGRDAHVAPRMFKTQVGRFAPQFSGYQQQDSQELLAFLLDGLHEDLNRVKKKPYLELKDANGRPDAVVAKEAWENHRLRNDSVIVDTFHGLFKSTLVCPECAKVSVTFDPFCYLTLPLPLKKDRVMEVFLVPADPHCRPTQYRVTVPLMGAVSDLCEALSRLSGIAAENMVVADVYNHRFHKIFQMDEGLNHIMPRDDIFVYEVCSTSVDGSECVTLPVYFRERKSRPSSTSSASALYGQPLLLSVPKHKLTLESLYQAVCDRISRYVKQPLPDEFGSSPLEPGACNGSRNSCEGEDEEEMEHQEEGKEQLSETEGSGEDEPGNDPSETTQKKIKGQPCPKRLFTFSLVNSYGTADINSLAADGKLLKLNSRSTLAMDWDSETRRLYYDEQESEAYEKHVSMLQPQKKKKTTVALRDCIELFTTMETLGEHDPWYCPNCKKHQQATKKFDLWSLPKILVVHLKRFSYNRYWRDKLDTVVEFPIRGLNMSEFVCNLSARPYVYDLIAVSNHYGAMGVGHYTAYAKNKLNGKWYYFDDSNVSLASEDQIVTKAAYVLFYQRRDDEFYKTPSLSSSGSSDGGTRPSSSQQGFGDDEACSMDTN
Procedure, shortened: as §1

Measured: log2 ratio of Biotin-Ahx-Ub-VS probe labelling

Cc1ncsc1CCNC(=O)CCl
inactive: USP34 0.121 | USP36 -0.151 | USP38 0.14 | USP39 -0.101 | USP4 0.244
